For 22 compounds, outcome and AC50 results are on record in PubChem BioAssay (EPA / NIEHS).

Records with an inconclusive call do not appear. Activity calls are given as the source filed them. The calls were made as follows: active = hit-call score of the fitted dose curve at least 0.9, where 1 is the maximum; inconclusive = response in the unintended direction; inactive = score below 0.9.

For assay [1], the target named is Cellular tumor antigen p53 (Homo sapiens) (UniProt P04637). The assay can be described thus: TOX21_p53_BLA_p3_ratio: Tox21 HCT-116 p53 Agonism Beta-lactamase Assay, Ratio, Phase 3 (AID 2283596). The procedure, abridged:
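HCT116 p53-bla cells (4000/well) given compound in DMSO (217-fold dilution) after 5 h, incubated 16 h at 37C. CCF4-AM substrate 2 h at room temperature; 460/530 nm emission ratio, gain fitted against DMSO.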

Assay [2] is described as follows: TOX21_p53_BLA_p4_viability: Viability Assessment in the Tox21 HCT-116 p53 Agonism Beta-lactamase Assay, Phase 4 (AID 2283597).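 Also: hits lower the luminescence signal meaning cytotoxicity.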 In outline: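 Luminescent ATP readout (CellTiter-Glo, 30 min, room temperature) in the same wells as the p53 bla ratio. HCT116 cells were treated for 16 h at 37C with DMSO-dissolved compounds.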
For assay [3], the target named is Cellular tumor antigen p53 (Homo sapiens) (UniProt P04637). As to the kind of experiment: TOX21_p53_BLA_p5_ratio: Tox21 HCT-116 p53 Agonism Beta-lactamase Assay, Ratio, Phase 5 (AID 2283599). In outline:
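HCT-116 p53-bla cells (4000/well) plated 5 h, dosed with compound (217-fold DMSO dilution) for 16 h at 37 C; CCF4-AM substrate 2 h at room temperature. Activity is the 460/530 nm emission ratio (405 nm excitation), fitted in gain-of-signal direction versus DMSO.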

Assay [4] is described as follows: TOX21_p53_BLA_p5_viability: Viability Assessment in the Tox21 HCT-116 p53 Agonism Beta-lactamase Assay, Phase 5 (AID 2283600). In outline: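 Seeded cells (4000/well) settle 5 h before compound addition. Plates then incubate 16 h at 37C, receive FRET substrate for 2 h, and finally CellTiter-Glo, with luminescence measured after a 30 min room-temperature incubation.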

The nature of assay [5]: Tanguay_ZF_120hpf_YSE_legacy: (Legacy) Oregon State University Tanguay Lab 120 Hour Post-fertilization zebrafish Assay for Yolk Sac Edema (AID 2283634).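 As to AC50: actives raise the incidence of yolk sac edema above the DMSO baseline.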 The procedure, abridged: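 Single dechorionated embryos were held in sealed plates at 28C with test chemical (0.64% DMSO final) from 6 hpf until 120 hpf. Edema of the yolk sac was then recorded as a binary endpoint; non-mortality endpoints were skipped for dead embryos.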

Assay [6] is described as follows: Tanguay_ZF_120hpf_AXIS_legacy: (Legacy) Oregon State University Tanguay Lab 120 Hour Post-fertilization zebrafish Assay for Body Axis Malformation (AID 2283635).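 As to AC50: potency for an increased fraction of larvae scored with body axis malformation.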 In outline:
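Each dechorionated embryo was exposed alone from 6 hpf, with DMSO at 0.64% (vol/vol) and trimethyltin chloride 5 uM as positive control. Axis malformation was recorded at 120 hpf unless the embryo had died.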

Assay [7] can be described thus: Tanguay_ZF_120hpf_EYE_legacy: (Legacy) Oregon State University Tanguay Lab 120 Hour Post-fertilization zebrafish Assay for Eye Malformation (AID 2283636).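 Also: binary presence or absence of eye malformation scored by brightfield in 120 hpf larvae.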 In outline:
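Dechorionated Tropical 5D zebrafish embryos, one per well from 6 hpf, static exposure to 120 hpf at 28C, 0.64% DMSO. Eye malformation scored present/absent by brightfield; dead embryos not scored.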

The nature of assay [8]: Tanguay_ZF_120hpf_SNOU_legacy: (Legacy) Oregon State University Tanguay Lab 120 Hour Post-fertilization zebrafish Assay for Snout Malformation (AID 2283637). The procedure, abridged: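 Dechorionated tropical 5D wild-type zebrafish embryos exposed statically from 6 to 120 hpf at 28C, one per well, in 0.64% DMSO. Snout malformation scored as present/absent by brightfield at 120 hpf; dead embryos not scored.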

Assay [9] concerns the target Cellular tumor antigen p53 (Homo sapiens) (UniProt P04637). The assay can be described thus: TOX21_p53_BLA_p4_ratio: Tox21 HCT-116 p53 Agonism Beta-lactamase Assay, Ratio, Phase 4 (AID 2283601). In outline: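 HCT-116 p53 beta-lactamase reporter cells (4000/well) preincubated 5 h, then compound (217-fold dilution of DMSO stock) for 16 h at 37C. CCF4-AM substrate added 2 h at room temperature; 460/530 nm emission ratio fitted upward versus DMSO.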

Assay [10] is described as follows: Tanguay_ZF_120hpf_MORT_legacy: (Legacy) Oregon State University Tanguay Lab 120 Hour Post-fertilization zebrafish Assay for Mortality (AID 2283633). The procedure, abridged: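 Single dechorionated Tropical 5D embryos were held with test chemical (0.64% DMSO final) from 6 to 120 hpf at 28C under foil. Deaths at 24 or 120 hpf were recorded as binary calls, analysed for increase over DMSO controls.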

Cellular tumor antigen p53 (Homo sapiens), sequence (P04637 whole entry, looked up): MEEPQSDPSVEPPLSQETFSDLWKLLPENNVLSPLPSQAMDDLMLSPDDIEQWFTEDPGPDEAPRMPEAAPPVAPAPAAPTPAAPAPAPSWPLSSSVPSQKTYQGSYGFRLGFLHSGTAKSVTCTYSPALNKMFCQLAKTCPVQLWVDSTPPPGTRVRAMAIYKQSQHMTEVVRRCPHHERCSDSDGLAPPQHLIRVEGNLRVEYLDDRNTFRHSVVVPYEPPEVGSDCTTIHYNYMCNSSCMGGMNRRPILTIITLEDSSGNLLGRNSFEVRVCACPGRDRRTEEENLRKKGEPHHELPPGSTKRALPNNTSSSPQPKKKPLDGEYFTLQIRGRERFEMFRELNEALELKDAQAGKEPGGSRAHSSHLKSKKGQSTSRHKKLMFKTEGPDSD

As to `CCCCN(CC)c1c([N+](=O)[O-])cc(C(F)(F)F)cc1[N+](=O)[O-]`, the outcome in assay [1], in assay [2], in assay [3], in assay [4], in [5] and in assay [6] was inactive. Further, the compound was called inactive in assay [7] and in [8].
As to `C[N+]1(C)CCCCC1`, the result in [1], in assay [3], in assay [9], in assay [5], in [6] and in assay [7] was inactive. Besides, the compound was called inactive in assay [8].
As for `COc1cccc(C(=O)NN(C(=O)c2cc(C)cc(C)c2)C(C)(C)C)c1C`, the call in [4], in [9], in assay [10], in assay [5], in assay [6] and in assay [7] was inactive. Besides, the result in assay [8] was inactive.
As to `CCNc1nc(Cl)nc(NC(C)(C)C#N)n1`, the outcome in assay [2], in [3], in assay [9], in assay [5], in assay [7] and in assay [8] was inactive.
On to `CCOP(=O)(OCC)Oc1cc(C)nc(C(C)C)n1`, for which the outcome in [1], in assay [3], in assay [4], in [5], in [6] and in assay [7] was inactive. For the same compound, the outcome in [8] was inactive.
Take `Cc1ccn2nc(S(=O)(=O)Nc3c(F)cccc3F)nc2n1`: the call in assay [5], in assay [6], in [7] and in assay [8] was inactive.
Regarding `CN1COCN(Cc2cnc(Cl)s2)C1=N[N+](=O)[O-]`, the result in assay [3], in assay [9], in [10], in assay [5], in [6] and in assay [7] was inactive. The result in assay [8] was inactive.
Take `CCOP(=O)(SC(C)CC)N1CCSC1=O` (centres undefined): the result in assay [10], in assay [5], in assay [6], in assay [7] and in assay [8] was inactive.
With `CCOP(=S)(OCC)Oc1ccc([N+](=O)[O-])cc1`, the outcome in assay [1], in [3], in assay [5], in assay [6], in [7] and in assay [8] was inactive.
Take `O=C(O)c1cc(Oc2ccc(C(F)(F)F)cc2Cl)ccc1[N+](=O)[O-]`: the outcome in assay [5], in [6], in [7] and in [8] was inactive.
Consider `CN(C)[C@@H]1C(=O)C(C(N)=O)=C(O)[C@@]2(O)C(=O)C3=C(O)c4c(O)cccc4[C@@](C)(O)[C@H]3[C@H](O)[C@@H]12`, for which the call in assay [5], in assay [6], in assay [7] and in assay [8] was inactive.
With `CSc1nc(NC(C)C)nc(NC(C)C)n1`, the outcome in [1], in assay [4], in [5], in assay [6], in assay [7] and in assay [8] was inactive.
Turning to `CC(C)[C@H](C(=O)O[C@H](C#N)c1cccc(Oc2ccccc2)c1)c1ccc(Cl)cc1`, the call in [2], in assay [3], in [4], in assay [9] and in assay [10] was inactive. Also, the AC50 in assay [5] is 3.2 µM (active); in assay [6], 1.96 µM (active); in assay [7] it was 2.82 µM (active); in [8], 2.25 µM (active).
As to `CCCSP(=O)(OCC)SCCC`, the compound was called inactive in [5], in assay [6], in assay [7] and in assay [8].
`Cc1nn(-c2cc(NS(C)(=O)=O)c(Cl)cc2Cl)c(=O)n1C(F)F`: the result in [1], in assay [2], in [4], in assay [9], in [10] and in assay [5] was inactive. The result in assay [6], in assay [7] and in [8] was inactive.
Consider `COP(=O)(OC)OC(Br)C(Cl)(Cl)Br` (centres undefined), for which the call in [5], in [6], in assay [7] and in [8] was inactive.
With `CCCCOC(=O)c1ccccc1C(=O)O`, the result in assay [1], in assay [2], in [3], in [4], in assay [10] and in assay [5] was inactive. In addition, the outcome in assay [6], in [7] and in assay [8] was inactive.
For `CNC(=O)ON=C(C)SC`, the result in [4], in assay [9], in [5], in assay [7] and in [8] was inactive. Moreover, in assay [6], the half-maximal activity concentration (AC50) was 10.1 µM (active).
With `CC(C1CC1)C(O)(Cn1cncn1)c1ccc(Cl)cc1` (centres undefined), the result in [1], in assay [2], in assay [4] and in assay [9] was inactive. Also, the AC50 was 36.3 µM (active) in assay [5], 24.8 µM (active) in assay [6], 9.92 µM (active) in assay [7] and 9.24 µM (active) in assay [8].
For the compound `CCCOc1nn(C(=O)NS(=O)(=O)c2ccccc2C(=O)OC)c(=O)n1C`, the outcome in [3], in [9], in [5], in assay [7] and in assay [8] was inactive.
As to `COP(=O)(NC(C)=O)SC` (centres undefined), the outcome in [1], in [2], in [3], in assay [9], in assay [5] and in assay [6] was inactive. In addition, the outcome in assay [7] and in assay [8] was inactive.
As to `CCOC(=O)COc1cc(-c2nn(C)c(OC(F)F)c2Cl)c(F)cc1Cl`, the result in [1], in [2], in assay [9], in assay [5], in [6] and in assay [7] was inactive.
